A selection: hits, their analogues and other compounds. The true share with any hit is near 3.4%.
SMARCA2 act: increases SMARCA2 function in MMTV reporter cells; MG213 cells, MMTV-luciferase reporter, dexamethasone, overnight; activation, % at 9.1 µM; actives 1% (n = 370,000); in the data active means activation above about 7.8%;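 further: 0% = vehicle wells and 100% = reference activator wells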
H9c2 protect: modulators protecting cardiomyocytes from myocardial damage; protection from H2O2 cell death, % at 20 µM; H9c2 cardiomyocytes, H2O2 injury protection, ATPLite, 2 h; actives 0.63% (n = 360,000);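 active means compounds giving at least 50% protection of heart cells from peroxide-induced death in the single-dose screen, raw or plate-pattern-corrected value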;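 further: 0% = DMSO wells with peroxide and 100% = DMSO wells without peroxide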
Gli-Sufu antag: blocks Gli-Sufu signaling in a luciferase reporter; Sufu-KO-LIGHT fibroblasts, Gli luciferase reporter luminescence; actives 0.74% (n = 340,000); inhibition, % at 5 µM; AID 588413;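 active means inhibition above about 55%, limit read from the data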;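 further: 0% = DMSO-treated cells and 100% = wells with medium but no cells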
GAA850 FXN act: activators of GAA850 frataxin (FXN) promoter; AID 540364; activation, % at 6 µM; actives 0.56% (n = 360,000); HEK293 lucGAA850 FXN promoter luciferase reporter, 24 h; percent of 10 µM SAHA response;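 active means activation above the average of all compounds screened plus 3 SD, cutoff fixed separately per campaign, cut at about 7.5% in these data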;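 further: 0% = DMSO wells and 100% = 10 µM SAHA wells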
GalR3 antagonist: human GalR3 antagonism | HEK293 GalR3-CNG cAMP membrane potential fluorescence; galR3 body fused to GalR1 C-terminus | AID 651719 | inhibition, % at 3 µM | actives 0.44% (n = 360,000);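 active means inhibition above the screen-wide average plus 3 SD, cut at about 13% in these data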;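 further: forskolin and galanin both at EC90 stimulate the cells; cAMP rise reported by CNG channel membrane potential dye signal; 0% = forskolin plus galanin with DMSO and 100% = forskolin alone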
NR2F2 inh: inhibitors of human COUP-TFII (NR2F2) | P24468 | HEK293T NGFI-A luciferase reporter, luminescence | inhibition, % at 8.6 µM | actives 0.7% (n = 370,000);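 active means inhibition above a per-plate cutoff, mean inhibition of test wells between control levels plus 3 SD, cut at about 38% in these data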;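 further: cells cotransfected with COUP-TFII expression vector driving the NGFI-A reporter; 0% = median of COUP-TF2 test wells and 100% = reporter-only cells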
Target sequence (P24468 whole entry, looked up): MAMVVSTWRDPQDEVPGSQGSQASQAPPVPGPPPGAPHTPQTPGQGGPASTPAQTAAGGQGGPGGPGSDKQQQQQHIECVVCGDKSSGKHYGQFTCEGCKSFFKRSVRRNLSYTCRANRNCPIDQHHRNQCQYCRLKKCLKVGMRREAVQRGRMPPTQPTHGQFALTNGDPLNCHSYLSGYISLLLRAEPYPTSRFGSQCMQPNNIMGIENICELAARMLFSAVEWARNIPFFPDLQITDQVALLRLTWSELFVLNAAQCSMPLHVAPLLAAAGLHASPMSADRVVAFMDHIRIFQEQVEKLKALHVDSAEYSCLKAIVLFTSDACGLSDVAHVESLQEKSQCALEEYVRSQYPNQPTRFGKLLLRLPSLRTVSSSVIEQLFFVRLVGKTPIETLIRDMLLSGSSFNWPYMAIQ
* marks the source's active call; other numbers are inactive results; x = not tested or not shown.

SMILES | SMARCA2 act | H9c2 protect | Gli-Sufu antag | GAA850 FXN act | GalR3 antagonist | NR2F2 inh
COP(=O)(CC(=O)OC(C)(C)C)C(CC(C)C)NC(=O)OCc1ccccc1 (stereo not drawn) | -1 | x | x | x | x | 4
CCC1C/C(=C\c2cccnc2)C(=O)/C(=C/c2cccnc2)C1 (stereo not drawn) | -12 | -4 | -3 | -15 | -5 | 91*
Cc1cc(C)cc(OCCCN2CCC(C(O)(c3ccccc3)c3ccccc3)CC2)c1 | -1 | x | x | x | -10 | -9
c1ccc2c(c1)CCN(c1nc3cc4c(cc3s1)OCCO4)C2 | -7 | -34 | 18 | -8 | -1 | 61*
O=C(/C=C/c1ccc(F)cc1)c1ccccc1Br | 3 | -7 | -11 | 9.3* | 0 | -10
COc1ccccc1N1CCN(C(=O)c2sc3ncnc(N4CCN(c5ccccn5)CC4)c3c2C)CC1 | x | 22 | 26 | -5 | x | x
O=C(Nc1cccc(-c2nc3cccnc3s2)c1)c1ccco1 | 1 | 70* | -18 | 3 | -5 | 3
COc1ccc(/C=N/Nc2cc(C)nc3ccccc23)cc1 | 7 | -19 | 55* | 0 | 2 | 12
COc1ccccc1CCN1CCCC(CN(C)CC(C)(C)CO)C1 (stereo not drawn) | -1 | -1 | -8 | 1 | -2 | 7
Cn1c(=O)c2c(nc(NCc3cccnc3)n2Cc2cccc(C(F)(F)F)c2)n(C)c1=O | -3 | 73* | 12 | 0 | 8 | -8
C[C@@H](OC(=O)c1[nH]cnc1C(=O)NCc1ccc(CNC(=O)OC(C)(C)C)cc1)c1ccccc1 | -4 | 59* | 17 | -1 | 1 | 31
CCOC(=O)N1CCN(C(c2ccnc3ccccc23)c2nnnn2-c2ccc3c(c2)OCCO3)CC1 (stereo not drawn) | -3 | x | x | x | -7 | 12
CC1(C)CC[C@]2(C(=O)n3ccnc3)CC[C@]3(C)[C@H](C(=O)C=C4[C@@]5(C)C=C(C#N)C(=O)C(C)(C)[C@@H]5CC[C@]43C)[C@@H]2C1 | 0 | -18 | 93* | -12 | -3 | 3
O=C(NCCc1c[nH]c2ccccc12)OCc1cn(Cc2cccc(F)c2F)nn1 | -3 | x | x | x | x | -4
NC(=O)c1nsc(C(=O)N(c2ccccc2F)C(C(=O)NCc2ccccc2)c2ccc(O)cc2)c1N (stereo not drawn) | -3 | 51* | 13 | -9 | -4 | -9
COC(=O)[C@@]12CCCCN1[C@H](c1ccc(-c3cc(C(C)=O)cs3)c(OC)c1)[C@H]1C(=O)N(C)C(=O)[C@H]12 | 0 | 31 | 15 | 1 | 0 | -5
O=C(NCc1ccccn1)[C@@H]1CCCN1C(=O)[C@@H]1CCCN1C(=O)c1c(F)cccc1F | -2 | x | x | x | -2 | 1
O=c1ccn(-c2cccc(C(F)(F)F)c2)nc1-c1ccn(-c2cccc(Cl)c2)n1 | -1 | 21 | -43 | 11* | -1 | 12
O=C(Cn1nc(-c2ccccc2)ccc1=O)NCCc1ccc(F)cc1 | -3 | x | x | x | x | 13
Cc1ccc(-c2n[nH]c(=O)c3ccccc23)cc1S(=O)(=O)NC(C)(C)C | -5 | 64* | 6 | 5 | 1 | 0
COc1cc(NC(=O)c2csc(-c3ccncc3)n2)cc(C(=O)Nc2cccc(C(F)(F)F)c2)c1 | 1 | 59* | 18 | -2 | -3 | 10
COC(=O)Cn1c(=NC(=O)c2cc(-c3cccs3)nc3ccccc23)sc2cc(S(N)(=O)=O)ccc21 | -2 | 66* | 12 | 1 | -4 | -3
Cc1cc2ncc(C(=O)Nc3ccsc3C(=O)O)c(C)n2n1 | -1 | 9 | -1 | 0 | -3 | 5
COc1cccc2c1C(=O)c1c(O)c3c(c(O)c1C2=O)C[C@@](O)(C(=O)CO)C[C@@H]3OC1CC(N)C(O)C(C)O1 (stereo partly drawn) | -11 | -1 | 91* | -11 | -9 | -21
O=C(N/N=C/c1ccc(C(F)(F)F)cc1)c1ccc(O)cc1 | 0 | -13 | -14 | 2 | -1 | -69
SMILES | SMARCA2 act | H9c2 protect | Gli-Sufu antag | GAA850 FXN act | GalR3 antagonist | NR2F2 inh
COc1ccc(NC(=O)CCc2nc3ccccc3c(=O)[nH]2)cc1S(=O)(=O)N1CCCCC1 | -2 | 93* | 6 | 1 | -3 | 0
CCOC(=O)c1c(C)[nH]c(C(=O)COc2ccc3ccc(=O)oc3c2)c1C | -3 | 52* | 3 | 1 | 2 | -10
COc1c(Br)cc(/C=N/n2c(-c3ccccc3)n[nH]c2=S)c(O)c1Br | -1 | 64* | 8 | 1 | -8 | 4
Cc1cc(N=Cc2c(O)ccc3ccccc23)no1 | -4 | 13 | -1 | -4 | -4 | 14
CC(=O)N1c2ccc(S(=O)(=O)N3CCC(C(=O)Nc4cccc(C)c4)CC3)cc2CC1C (stereo not drawn) | -2 | 1 | 5 | 0 | -5 | -1
COc1cc(NC(=O)CSc2ccc(-c3ccccn3)nn2)cc(OC)c1 | 0 | 70* | 21 | -2 | -1 | -15
Cc1ccc(CNC(=O)CCNC(=O)c2ccco2)cc1 | 1 | 1 | -27 | 0 | 0 | -4
COC(=O)[C@@]12CCCCN1[C@H](c1ccc(-c3cc(C(C)=O)cs3)cc1)[C@H]1C(=O)N(C)C(=O)[C@H]12 | -1 | 56* | 13 | 0 | -4 | -9
CC(C)(C)C(=O)/C=c1\s/c(=C\c2ccc(-c3ccc([N+](=O)[O-])cc3)o2)c(=O)n1CC(=O)NC(N)=O | 5 | 52* | 9 | 0 | -4 | -28
Cc1ccc(NC(=O)/C(=C/c2cccc(Br)c2)NC(=O)c2ccco2)cc1 | 0 | 7 | 5 | -1 | -7 | -3
COc1ccc(OCC(=O)N/N=C/c2cccc3cccnc23)cc1 | -2 | 68* | 4 | 0 | -2 | -1
Cc1nnc(C)n1/N=C/c1cc(Br)cc(Br)c1O | -3 | 78* | -1 | 0 | 3 | 1
CC1CCN(c2ccc(NC(=O)Cc3ccccc3)cc2)CC1 | 2 | -6 | -25 | 3 | -2 | -22
CCc1ccc(-c2nc(CN3CCC(C(=O)NCc4ccc(F)cc4)CC3)c(C)o2)cc1 | -2 | -2 | 93* | -3 | -3 | 5
Cc1ccc(OCCSCc2nc3ccccc3[nH]2)cc1 | -1 | -18 | 3 | 0 | 18* | 24
COc1ccc(C(=O)Nc2nc(-c3cccs3)cs2)cc1 | 0 | 1 | -32 | 2 | -4 | -18
COc1ccc(NC(=O)COC(=O)c2ccc(N3CCCC3=O)cc2)cc1 | -2 | -3 | 1 | -1 | 3 | -3
O=C(Cn1ncc2c3ccccc3n(Cc3ccccc3)c2c1=O)N1CCN(c2ccccn2)CC1 | x | 1 | 0 | 19* | x | x
Cc1cc(N=Cc2c(O)ccc3cc(Br)ccc23)no1 | -3 | 66* | 8 | -3 | -1 | 14
Cc1nn(-c2ccccc2)c(C)c1C(=O)NCCc1ccccc1 | 8.0* | -4 | -43 | 5 | -7 | -29
N#Cc1ccccc1S(=O)(=O)N1CCN(C(=O)c2cc(=O)[nH]c3ccccc23)CC1 | -2 | 26 | -6 | 0 | -4 | 0
CC1C(=O)N(Cc2cccc(F)c2)c2ccccc2N1C(=O)c1ccccc1 (stereo not drawn) | -1 | -8 | -32 | -3 | -9 | -16
O=C(C[C@H]1C/C=C\C[C@H](NC(=O)OCC2c3ccccc3-c3ccccc32)C(=O)OC[C@H](Cc2ccccc2)NC1=O)N[C@H](CO)Cc1ccccc1 | 0 | -7 | 49 | -2 | -3 | -1

Compound activity (PubChem)
